PDI turbidity: inhibitors of human protein disulfide isomerase. PDI insulin aggregation turbidity, A650, 90 min. inhibition, % at 10 µM. 350,000 tested, 0.052% active. P07237;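 active = mean inhibition across replicates of 30% or more, whatever share of single replicates reach that level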
Target sequence (P07237 whole entry, looked up): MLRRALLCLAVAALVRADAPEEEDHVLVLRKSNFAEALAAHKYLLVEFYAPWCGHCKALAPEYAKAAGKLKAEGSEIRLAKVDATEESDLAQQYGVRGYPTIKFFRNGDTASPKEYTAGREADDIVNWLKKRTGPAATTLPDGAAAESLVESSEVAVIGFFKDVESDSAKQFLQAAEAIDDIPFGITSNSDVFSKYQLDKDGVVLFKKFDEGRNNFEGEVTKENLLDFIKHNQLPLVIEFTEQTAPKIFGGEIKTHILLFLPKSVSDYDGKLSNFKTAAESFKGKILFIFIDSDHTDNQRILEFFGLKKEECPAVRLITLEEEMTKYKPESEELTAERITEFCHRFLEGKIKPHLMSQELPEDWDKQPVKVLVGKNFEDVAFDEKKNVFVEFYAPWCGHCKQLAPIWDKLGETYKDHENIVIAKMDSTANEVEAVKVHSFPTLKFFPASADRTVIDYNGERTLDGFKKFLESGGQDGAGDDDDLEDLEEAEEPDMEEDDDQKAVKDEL
ALR inh: blocks human ALR sulfhydryl oxidase activity; purified ALR, DTT oxidation, H2O2 HRP-luminol luminescence; inhibition, % (test concentration not listed); 290,000 tested, 3.8% active; AID 485317;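 active = mean replicate inhibition above about 79%, with every replicate also reaching it, limit read from the data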
PglD DTNB: inhibitors of Campylobacter jejuni PglD acetyltransferase; purified PglD enzyme, DTNB colorimetric CoA detection; inhibition, % at 12.5 µM; 360,000 tested, 0.098% active; in the data active = inhibition above about 16%, passing the limit was not always enough
ERp5 block: inhibitors of human ERp5 | inhibition, % at 9.99 µM | 350,000 tested, 0.05% active | ERp5 insulin aggregation, absorbance 650 nm, 90 min | Q15084 | AID 651711;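 active = mean replicate inhibition above about 25%, with every replicate also reaching it, limit read from the data, passing the limit was not always enough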
ARNT TACC3 PPI: disrupts binding between human ARNT and TACC3 | Q9Y6A5 | AlphaScreen His-ARNT PAS-B/GST-TACC3 binding, luminescence; TACC3 fragment carries E629A point mutation | inhibition, % at 9.99 µM | 390,000 tested, 0.66% active | AID 623870;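 active = mean inhibition of replicates at least 50% and at least half of replicates each reaching 50%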;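 also: 0% = complete ARNT plus TACC3 wells and 100% = ARNT alone without TACC3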
NRP1-CendR mod: NRP-1/CendR interaction modulation | FAM-RPARPAR peptide binding to NRP-1, fluorescence polarization | AID 602438 | 360,000 tested, 0.85% active | inhibition, % at 25 µM | O14786;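 active = inhibition or corrected inhibition above about 18%, plus a signal ratio from 0.5 to 1.5, limit read from the data, passing the limit was not always enough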
The depositor's hits bear a star; u = inconclusive; x = not tested or not shown. The full list was thinned out, with hits kept by preference.

SMILES	PDI turbidity	ALR inh	PglD DTNB	ERp5 block	ARNT TACC3 PPI	NRP1-CendR mod
CCCS(=O)(=O)c1nnnn1-c1cccc(OC)c1	-2	98*	2	x	6	-11
Cc1ccccc1NC(=O)c1ccc2c(c1)C(=O)N(CC(C)C)C2=O	-4	-2	4	-2	0	4
COc1cccc(-c2nc(CS(=O)(=O)CC(=O)N3CCN(C)CC3)c(C)o2)c1	x	97*	10	-3	-3	-23
Cc1cccc(NC(=S)NCCC(C)C)c1	3	92*	x	x	-1	-2
CN(C)CCOC(c1ccccc1)c1ccccc1	2	-10	-3	6	x	-5
CO[C@@H]1CN(C)C(=O)c2cc(NC(=O)C3CC3)ccc2OC[C@H](C)N(C(=O)Cc2ccccn2)C[C@@H]1C	x	x	1	1	4	x
CC1(C(=O)NS(=O)(=O)c2ccccc2Cl)CCN1C(=O)CC1CC1 (stereo unspecified)	-2	x	-2	7	x	28*
O=C(N/N=C/c1cccnc1)c1cccc(N2CCCC2=O)c1	0	-10	8	-2	-2	-3
C[C@H]1CCCCO[C@@H](CN(C)C(=O)Nc2ccc3c(c2)OCO3)[C@@H](C)CN([C@@H](C)CO)C(=O)c2cc(NS(=O)(=O)c3cn(C)cn3)ccc2O1	x	x	0	-7	5	x
CCc1oc2ccccc2c1C(=O)CCN1CCCCC1	3	97*	2	x	-1	-13
COc1ccc(CC(=O)OCC(=O)c2ccc(OC)cc2)cc1	3	2	x	x	3	14
CC(Oc1cccc(Br)c1)C(=O)NNC(=O)c1ccccn1 (stereo unspecified)	-2	-5	-4	x	x	-1
CCN(CC)CCNC(=O)CS(=O)Cc1nc(-c2ccc(Cl)cc2)oc1C (stereo unspecified)	-1	99*	-8	x	-2	-19
COc1cccc(S(=O)(=O)N[C@@H]2CC[C@H](CC(=O)NCc3ccc(Cl)cc3)O[C@@H]2CO)c1	x	x	-4	1	-10	x
CCOc1ccc(NC(=O)CS(=O)CC(=O)NC2CCCc3ccccc32)cc1 (stereo unspecified)	1	x	3	x	-7	8
CO[C@@H]1CN(C)C(=O)c2cc(NC(=O)Nc3cccc(F)c3)ccc2OC[C@H](C)N(C(=O)C2CC2)C[C@@H]1C	x	x	-3	x	2	x
O=C(CSc1cccc[n+]1[O-])Nc1cccc(Oc2ccccc2)c1	0	94*	x	4	-2	7
C=C(C)CC1Nc2ccccc2NC1CC(=C)C (stereo unspecified)	1	99*	-7	x	x	-8
CCOc1cc(/C=C(\C#N)c2[nH]nc(N)c2C#N)ccc1O	-3	99*	10	x	26	-24
COc1ccc(NC2CCCN(C(=O)CCCn3cncn3)C2)cc1 (stereo unspecified)	-18	99*	3	-1	-6	-10
O=C(c1ccccc1)N1CCN(c2ncccn2)CC1	4	-12	0	4	2	16
CC(C)CC#Cc1cnc2c(c1)C(=O)N([C@H](C)CO)C[C@H](C)[C@@H](CN(C)C(=O)c1ccccc1)O2	x	x	-1	-1	-4	x
O=[N+]([O-])c1ccc(S(=O)(=O)Nc2nc(-c3ccccc3)cs2)cc1	-10	34	7	2	-4	0
CCOc1ccc(Nc2ccc(N)c(S(=O)(=O)O)c2)cc1	7	x	0	2	17	40*
CN(C)c1ccc2c(c1)[C@@H]1C[C@@H](CC(=O)N3CCCCC3)O[C@H](CO)[C@@H]1O2	x	x	x	-4	x	x
SMILES	PDI turbidity	ALR inh	PglD DTNB	ERp5 block	ARNT TACC3 PPI	NRP1-CendR mod
COc1cccc(NC(=O)N[C@H]2CC[C@H](CC(=O)Nc3ccc(-c4ccccc4)cc3)O[C@H]2CO)c1	x	x	-1	3	11	x
CCC1=C(OC(=O)N(CC)CC)N2C(=O)OC(=NCc3ccccc3)[C@]2(C)[C@H]2C1=CC[C@H]1C(=O)N(CC)C(=O)[C@H]12	5	-3	-1	5	2	10
O=C(NCC[C@@H]1CC[C@H](NC(=O)C2CCCC2)[C@@H](CO)O1)c1cc(Cl)cc(Cl)c1	x	x	0	4	4	x
CCN(c1ccccc1)S(=O)(=O)c1ccc(C(=O)N(CCCN(C)C)c2nc3cc4c(cc3s2)OCO4)cc1	14	18	5	-12	21	22*
CCNCC(=O)Nc1c(C)cccc1C	1	2	1	-1	29	-2
CCC(CN(C)C)Oc1cc(NCc2ccccc2)c2ncn(C(C)C)c2c1 (stereo unspecified)	-5	x	-13	x	51*	10
COCC#Cc1cnc2c(c1)C(=O)N([C@H](C)CO)C[C@H](C)[C@@H](CN(C)C(=O)C1CCCCC1)O2	x	x	-3	8	-13	x
O=C1/C(=C/c2ccc(O)c(O)c2)Oc2cc(O)ccc21	x	98*	-18	-5	30	-94
COCC#Cc1ccc(CC[C@H]2O[C@H]3CC[C@@H](CO)O[C@H]3C[C@@H]2n2cc(C3(O)CCCC3)nn2)cc1	x	x	x	2	x	x
CCOc1ccc(-c2nc(CSCC(=O)NC3CCN(Cc4ccccc4)CC3)c(C)o2)cc1	-1	x	4	4	x	-11
CC1(c2ccccc2)NC(=O)N(CC(=O)NNC(=O)c2ccccc2)C1=O (stereo unspecified)	-3	3	2	2	x	5
CC(NS(=O)(=O)c1cn(C)c(=O)n(C)c1=O)c1ccccc1 (stereo unspecified)	7	-17	-6	-4	2	26*
C[C@H](CO)N1C[C@H](C)[C@@H](CN(C)C(=O)Nc2ccc(C(F)(F)F)cc2)OCCCC[C@H](C)Oc2ccc(NC(=O)Nc3cccc4ccccc34)cc2C1=O	x	x	0	2	0	x
COc1cccc(CNc2nc3ccccc3n2CCN2CCCCC2)c1OC	13	99*	-3	x	-14	3
CCOC(=O)COn1c(=O)c(=O)n(O)c2ccccc21	1	100*	8	x	-6	-10
Nc1ccc(Cc2nc3cc4ccccc4cc3[nH]2)cc1	x	-6	x	x	x	x
CNC[C@@H]1Oc2c(NC(=O)Nc3ccc(OC)cc3)cccc2C(=O)N([C@H](C)CO)C[C@@H]1C	x	x	-2	1	7	x
Cc1c(CC(=O)O)c(=O)oc2c(C)c3occ(-c4ccccc4)c3cc12	6	u	10	5	6	45*
COC(=O)C1CCN(C(=O)CN2C(=O)NC(CCc3ccccc3)C2=O)CC1 (stereo unspecified)	-3	99*	-1	x	-9	-8
CCOC(=O)c1ccc2[nH]c3c(c2c1)CCCC3O (stereo unspecified)	-1	-2	x	4	4	4
COc1ccc(NC(=O)N(C)C[C@H]2OCc3cn(nn3)CCCC(=O)N([C@@H](C)CO)C[C@H]2C)cc1	x	x	-1	-4	-3	x
Cc1ccc(S(=O)(=O)N2CCC[C@H]2C(=O)NC2=NCCS2)cc1	2	x	-9	-2	-4	24*
O=C(NC1CCN(C(=O)N2c3ccccc3Sc3ccccc32)CC1)c1ccccc1Cl	1	2	-1	x	-9	-1
COc1cccc(N2CCN(C(=O)c3ccc(CS(=O)c4ccccc4C)o3)CC2)c1 (stereo unspecified)	2	91*	1	-6	-3	11
CCOC(=O)/C=C/C(=O)OCC(=O)Nc1cccc(Br)c1	-1	91*	x	2	29	5
